# This is part of a sample that, as a whole, favours compounds with a hit. Of some 79,000 tested, about 15% had one in any assay. Unmarked numbers belong to inactive results. Calls of active or inactive are those of the source. Cut-off read from the data, not from the text of the source: active = growth inhibition above about 70%; inactive = the rest.
# Assay: NCI Yeast Anticancer Drug Screen. Data for the cln2 rad14 strain (AID 165);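 note: 0% = growth equal to vehicle treated cultures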
# Settings: S. cerevisiae cln2 rad14 strain, at 50.0 µM (retest, dose inferred, filed as 5.0), hits give high values
# Procedure, shortened: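 Each compound was tested on cln2 rad14 yeast. Inhibition of growth was calculated against vehicle-exposed controls.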
row,Structure (SMILES),growth inhibition
1,CCOc1ccccc1/C=C1\NC(=O)N(/C=C2\C(=O)Oc3ccccc3C2=O)C1=O,95% (active)
2,CC(NNC(=S)N1CCCC1)c1ccc2ccccc2n1 (stereo not given),95% (active)
3,N#Cc1c(-c2ccc(Cl)cc2)c(C#N)c(=O)n(NS(=O)(=O)c2ccccc2)c1S,63%
4,CC(C)/C=C1\CCOC1=O,3%
5,c1ccc(Nc2nnc3nc(-c4ccccc4)c(-c4ccccc4)nn23)cc1,41%
6,O=C(NC(c1ccccc1)N1CCOCC1)c1ccccc1 (stereo not given),3%
7,N[C@@H]1CCCC[C@@H]1N.O=C([O-])CN(CP(=O)([O-])[O-])CP(=O)([O-])[O-].[Pt+2],67%
8,C/C=C\C(/C=C/C)(C(=O)OCCN(C)C)C(/C=C\C)(/C=C/C)C(=O)OCCN(C)C (stereo not given),97% (active)
9,COc1ccc(CCNC(=S)/N=C\C(C(=O)c2ccccc2)=C(\O)c2ccccc2)cc1OC,98% (active)
10,Cc1ccccc1C1SCc2nc3ccccc3n21 (stereo not given),-20%
11,O=C(Nc1ccc(Cl)cc1)Nc1nnc(/C=C/c2ccc(Cl)c(Cl)c2)o1,-4%
12,Cc1c(CCCl)c(N=[N+]=[N-])n2c(nc3ccccc32)c1C#N,34%
13,O=C(OCCCC(C(=O)c1ccccc1)=P(c1ccccc1)(c1ccccc1)c1ccccc1)c1ccccc1,98% (active)
14,O=C(c1ccccc1)c1ccc(Cl)cc1,2%
15,O=C1C(C(O)(C(F)(F)Cl)C(F)(F)Cl)CCCC1C(O)(C(F)(F)Cl)C(F)(F)Cl (stereo not given),100% (active)
16,CCN(CC)C(=S)N=Nc1c(O)[nH]c2ccccc12,90% (active)
17,c1csc(-c2nnc(C34CC5CC(CC(C5)C3)C4)o2)c1,76% (active)
18,C/C(O)=C(/C=N/C(=S)Nc1ccc(S(N)(=O)=O)cc1)C(=O)Nc1ccccc1C,6%
19,CC(C)(Oc1ccc(-c2cccc3ccccc23)cc1)C(=O)O,54%
20,CCc1scc(C)[n+]1CC(=O)c1cccc([N+](=O)[O-])c1,18%

row,Structure (SMILES),growth inhibition
1,O=C1CCC(C(c2ccccc2)(c2ccccc2)c2ccccc2)CC1=O (stereo not given),99% (active)
2,Clc1ccc(C2SCc3nc4ccccc4n32)cc1Cl (stereo not given),95% (active)
3,OC(CBr)c1c(Br)ccc2ccccc12 (stereo not given),65%
4,O=C1OC(c2cccc(Cl)c2)Sc2ccccc21 (stereo not given),47%
5,c1ccc(N2CCN(c3ccccc3)C2Cc2c[nH]c3ccccc23)cc1,99% (active)
6,CC(=O)c1sc(Nc2ccc(Cl)c(Cl)c2)nc1C,35%
7,Cc1ncn(-c2ccccc2O)c1C,-8%
8,C[n+]1c(/C=C/c2ccc(N3CCCC3)cc2)sc2ccccc21,98% (active)
9,COc1ccc(-c2c(C#N)c(S)n(NS(=O)(=O)c3ccc(C)cc3)c(=O)c2C#N)cc1,64%
10,N#Cc1c(-c2ccc(Cl)c(Cl)c2)c(-c2ccc(Cl)c(Cl)c2)nn(CCO)c1=O,95% (active)
11,NCc1ccc(O)c(O)c1O,52%
12,C[CH2][Sn]([CH2]C)([O]C(=O)c1cc(OC)c(OC)c(OC)c1)[O][Sn]([CH2]C)([CH2]C)[O]C(=O)c1cc(OC)c(OC)c(OC)c1,61%
13,C=CCNCCC1CCCCCC1,96% (active)
14,Cc1ccc(/C=C/C(=O)/C=C/c2ccc(C)o2)o1,81% (active)
15,CCCC(=O)c1cc(O)c(O)c(CN(C)Cc2cc(Cl)cc(C)c2O)c1O,90% (active)
16,COC(=O)/C(C#N)=C/c1cc(OC)c(O)cc1Br,43%
17,O=C(/C=C/c1ccccc1)CCN1CCOCC1,84% (active)
18,c1cc2c(c3c1CN(C1CCCCC1)CO3)OCN(C1CCCCC1)C2,16%
19,CSc1nc2ccccc2s1,0%
20,CC1(C)CC(=O)C(CSC(=O)c2ccccc2)=C(O)C1,-11%

# Same assay, conditions: S. cerevisiae cln2 rad14 strain, at 50.0 µM, hits give high values
row,Structure (SMILES),growth inhibition
1,CCOc1ccccc1/C=C1\NC(=O)N(/C=C2\C(=O)Oc3ccccc3C2=O)C1=O,88.5% (active)
2,CC(NNC(=S)N1CCCC1)c1ccc2ccccc2n1 (stereo not given),97% (active)
3,N#Cc1c(-c2ccc(Cl)cc2)c(C#N)c(=O)n(NS(=O)(=O)c2ccccc2)c1S,19.4%
4,CC(C)/C=C1\CCOC1=O,44.5%
5,c1ccc(Nc2nnc3nc(-c4ccccc4)c(-c4ccccc4)nn23)cc1,33%
6,O=C(NC(c1ccccc1)N1CCOCC1)c1ccccc1 (stereo not given),76.9% (active)
7,N[C@@H]1CCCC[C@@H]1N.O=C([O-])CN(CP(=O)([O-])[O-])CP(=O)([O-])[O-].[Pt+2],98.3% (active)
8,C/C=C\C(/C=C/C)(C(=O)OCCN(C)C)C(/C=C\C)(/C=C/C)C(=O)OCCN(C)C (stereo not given),96.5% (active)
9,COc1ccc(CCNC(=S)/N=C\C(C(=O)c2ccccc2)=C(\O)c2ccccc2)cc1OC,97.8% (active)
10,Cc1ccccc1C1SCc2nc3ccccc3n21 (stereo not given),75.3% (active)
11,O=C(Nc1ccc(Cl)cc1)Nc1nnc(/C=C/c2ccc(Cl)c(Cl)c2)o1,-14.2%
12,Cc1c(CCCl)c(N=[N+]=[N-])n2c(nc3ccccc32)c1C#N,63.4%
13,O=C(OCCCC(C(=O)c1ccccc1)=P(c1ccccc1)(c1ccccc1)c1ccccc1)c1ccccc1,9.75%
14,O=C(c1ccccc1)c1ccc(Cl)cc1,-3%
15,O=C1C(C(O)(C(F)(F)Cl)C(F)(F)Cl)CCCC1C(O)(C(F)(F)Cl)C(F)(F)Cl (stereo not given),99.3% (active)
16,CCN(CC)C(=S)N=Nc1c(O)[nH]c2ccccc12,89.8% (active)
17,c1csc(-c2nnc(C34CC5CC(CC(C5)C3)C4)o2)c1,7.3%
18,C/C(O)=C(/C=N/C(=S)Nc1ccc(S(N)(=O)=O)cc1)C(=O)Nc1ccccc1C,81.3% (active)
19,CC(C)(Oc1ccc(-c2cccc3ccccc23)cc1)C(=O)O,70.5% (active)
20,CCc1scc(C)[n+]1CC(=O)c1cccc([N+](=O)[O-])c1,17.6%

row,Structure (SMILES),growth inhibition
1,O=C1CCC(C(c2ccccc2)(c2ccccc2)c2ccccc2)CC1=O (stereo not given),22.5%
2,Clc1ccc(C2SCc3nc4ccccc4n32)cc1Cl (stereo not given),95.6% (active)
3,OC(CBr)c1c(Br)ccc2ccccc12 (stereo not given),32.9%
4,O=C1OC(c2cccc(Cl)c2)Sc2ccccc21 (stereo not given),-16.7%
5,c1ccc(N2CCN(c3ccccc3)C2Cc2c[nH]c3ccccc23)cc1,92.5% (active)
6,CC(=O)c1sc(Nc2ccc(Cl)c(Cl)c2)nc1C,91.2% (active)
7,Cc1ncn(-c2ccccc2O)c1C,31.7%
8,C[n+]1c(/C=C/c2ccc(N3CCCC3)cc2)sc2ccccc21,98.8% (active)
9,COc1ccc(-c2c(C#N)c(S)n(NS(=O)(=O)c3ccc(C)cc3)c(=O)c2C#N)cc1,20%
10,N#Cc1c(-c2ccc(Cl)c(Cl)c2)c(-c2ccc(Cl)c(Cl)c2)nn(CCO)c1=O,96.8% (active)
11,NCc1ccc(O)c(O)c1O,-2.75%
12,C[CH2][Sn]([CH2]C)([O]C(=O)c1cc(OC)c(OC)c(OC)c1)[O][Sn]([CH2]C)([CH2]C)[O]C(=O)c1cc(OC)c(OC)c(OC)c1,21.9%
13,C=CCNCCC1CCCCCC1,8.8%
14,Cc1ccc(/C=C/C(=O)/C=C/c2ccc(C)o2)o1,39%
15,CCCC(=O)c1cc(O)c(O)c(CN(C)Cc2cc(Cl)cc(C)c2O)c1O,60.6%
16,COC(=O)/C(C#N)=C/c1cc(OC)c(O)cc1Br,43.8%
17,O=C(/C=C/c1ccccc1)CCN1CCOCC1,88.7% (active)
18,c1cc2c(c3c1CN(C1CCCCC1)CO3)OCN(C1CCCCC1)C2,-27.2%
19,CSc1nc2ccccc2s1,43.9%
20,CC1(C)CC(=O)C(CSC(=O)c2ccccc2)=C(O)C1,45.6%

# — PubChem BioAssay (NCI)
